# Results from the supplement of paper PMC8728848.
# Many of the other results were omitted from the sample, so the strongest signals are more common in it than they were.
# Tests used:
# Assay in all cases: glycan array binding signal (z-score within array); higher = stronger binding
# Conditions in all cases: glycan notation: IUPAC condensed, linker removed
# [1] = biological target: Gal(b1-4)GlcNAc(b1-3)[GlcNAc(b1-6)]Gal(b1-4)GlcNAc
# Outline: (§1)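 Columns mapping to the same glycan were averaged after glycan names were converted to IUPAC-condensed notation. The data come from 3228 arrays in the Consortium for Functional Glycomics database, limited to those with an available protein sequence. Binding is reported as a within-array Z-score averaged across arrays of one protein sequence and across linkers.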
# [2] = biological target: Gal(b1-4)GlcNAc(b1-6)Gal(b1-4)GlcNAc
# Outline: as §1
# Gal(b1-4)GlcNAc6P = biological target: Gal(b1-4)GlcNAc6P
# Outline: as §1
# GalNAc4S6S(b1-4)GlcNAc = biological target: GalNAc4S6S(b1-4)GlcNAc
# Outline: as §1
# [3] = biological target: Glc(a1-4)Glc(a1-4)Glc(a1-4)Glc
# Outline: as §1
# [4] = biological target: GlcNAc(b1-2)Man(a1-3)[GlcNAc(b1-4)][GlcNAc(b1-2)Man(a1-6)]Man(b1-4)GlcNAc(b1-4)GlcNAc
# Outline: as §1
# [5] = biological target: GlcNAc(b1-3)Gal(b1-4)GlcNAc(b1-3)Gal(b1-4)GlcNAc(b1-3)Gal(b1-4)GlcNAc(b1-2)Man(a1-3)[GlcNAc(b1-3)Gal(b1-4)GlcNAc(b1-3)Gal(b1-4)GlcNAc(b1-3)Gal(b1-4)GlcNAc(b1-2)Man(a1-6)]Man(b1-4)GlcNAc(b1-4)[Fuc(a1-6)]GlcNAc
# Outline: as §1
# GlcNAc(b1-3)Man = biological target: GlcNAc(b1-3)Man
# Outline: as §1
# [6] = biological target: GlcNAc(b1-4)GlcNAc(b1-4)GlcNAc
# Outline: as §1
# [7] = biological target: Kdn(a2-3)Gal(b1-4)[Fuc(a1-3)]GlcNAc
# Outline: as §1
# MurNAc(b1-4)GlcNAc = biological target: MurNAc(b1-4)GlcNAc
# Outline: as §1
# [8] = biological target: Neu5Ac(a2-3)Gal(b1-3)GlcNAc
# Outline: as §1
# [9] = biological target: Neu5Ac(a2-3)Gal(b1-3)GlcNAc(b1-2)Man(a1-3)[GlcNAc(b1-4)][Neu5Ac(a2-3)Gal(b1-3)GlcNAc(b1-2)Man(a1-6)]Man(b1-4)GlcNAc(b1-4)GlcNAc
# Outline: as §1
# [10] = biological target: Neu5Ac(a2-3)Gal(b1-4)GlcNAc(b1-2)Man(a1-3)[Neu5Ac(a2-3)Gal(b1-4)GlcNAc(b1-2)Man(a1-6)]Man(b1-4)GlcNAc(b1-4)GlcNAc
# Outline: as §1
# [11] = biological target: Neu5Ac(a2-3)Gal(b1-4)GlcNAc(b1-2)[Neu5Ac(a2-3)Gal(b1-4)GlcNAc(b1-6)]Man(a1-6)[Neu5Ac(a2-3)Gal(b1-4)GlcNAc(b1-2)Man(a1-3)]Man(b1-4)GlcNAc(b1-4)GlcNAc
# Outline: as §1
# [12] = biological target: Neu5Ac(a2-3)Gal(b1-4)GlcNAc(b1-3)GalNAc
# Outline: as §1
# [13] = biological target: Neu5Ac(a2-3)Gal6S(b1-4)GlcNAc
# Outline: as §1
# [14] = biological target: Neu5Ac(a2-3)[GalNAc(b1-4)]Gal(b1-4)Glc
# Outline: as §1
# [15] = biological target: Neu5Ac(a2-6)Gal(b1-3)GlcNAc(b1-3)[Gal(b1-4)GlcNAc(b1-6)]Gal(b1-4)Glc
# Outline: as §1
# [16] = biological target: Neu5Ac(a2-6)Gal(b1-4)GlcNAc
# Outline: as §1
# [17] = biological target: Neu5Ac(a2-6)Gal(b1-4)GlcNAc(b1-2)Man(a1-6)[Man(a1-3)]Man(b1-4)GlcNAc(b1-4)GlcNAc
# Outline: as §1
# [18] = biological target: Neu5Ac(a2-6)Gal(b1-4)GlcNAc(b1-2)[Neu5Ac(a2-6)Gal(b1-4)GlcNAc(b1-4)]Man(a1-3)[GlcNAc(b1-4)][Neu5Ac(a2-6)Gal(b1-4)GlcNAc(b1-2)[Neu5Ac(a2-6)Gal(b1-4)GlcNAc(b1-6)]Man(a1-6)]Man(b1-4)GlcNAc(b1-4)GlcNAc
# Outline: as §1
# [19] = biological target: Neu5Ac(a2-6)Gal(b1-4)GlcNAc(b1-6)[Gal(b1-3)]GalNAc
# Outline: as §1
# [20] = biological target: Neu5Ac(a2-6)GalNAc(b1-4)GlcNAc6S
# Outline: as §1
# [21] = biological target: Neu5Ac(a2-8)Neu5Ac(a2-3)[GalNAc(b1-4)]Gal(b1-4)Glc
# Outline: as §1
# [22] = biological target: Neu5Ac(a2-8)Neu5Ac(a2-8)Neu5Ac(a2-3)Gal(b1-4)Glc
# Outline: as §1
# [23] = biological target: Neu5Ac9Ac(a2-6)Gal(b1-4)GlcNAc
# Outline: as §1
# [24] = biological target: Neu5Gc(a2-8)Neu5Gc(a2-3)Gal(b1-4)GlcNAc(b1-3)Gal(b1-4)GlcNAc
# Outline: as §1
binder,measurement,setting,value
Sp8391B-bot-388-20-388 (Bacteroides ovatus) (protein) GCQNNDENEQHYDNKLFISASNFTKEILFKAGDTNVETGLSVAIAKPEEHDIKVTMSPAPELLSTYKLAYYDETAVLLSEEHYSMPETSTTIKSGSIVSPELPIEFINTGELDIKTTYVLPVTIKSVEGIGVLQSAKTYYYVFRGASLINVVCNISRNRAYPDFKNDSKFNNLTENTMEILFKANSFPNTLNTLMGIESNYLLRIGDATIPNNQLQVATSVNNCTSADLQLESGKWYHVAVAFNKGNVKVYINGVEKLSGSTGKSSVSLGAKHTNEEDGSRCFWVGYSYKDDRYFDGVVSEVRIWNRALTAEEIQATNHFYTIEPESEGLIAYWKFDEGSGTVAKDYSVSGYDLTIEKEPKWESVSLPQ,glycan array binding signal (z-score),[1],0.193
same,glycan array binding signal (z-score),[2],0.486
same,glycan array binding signal (z-score),Gal(b1-4)GlcNAc6P,0.015
same,glycan array binding signal (z-score),GalNAc4S6S(b1-4)GlcNAc,-0.043
same,glycan array binding signal (z-score),[3],-0.549
same,glycan array binding signal (z-score),[4],-0.101
same,glycan array binding signal (z-score),[5],2.65
same,glycan array binding signal (z-score),GlcNAc(b1-3)Man,0.083
same,glycan array binding signal (z-score),[6],-0.077
same,glycan array binding signal (z-score),[7],1.91
same,glycan array binding signal (z-score),MurNAc(b1-4)GlcNAc,-0.265
same,glycan array binding signal (z-score),[8],-0.213
same,glycan array binding signal (z-score),[9],-0.652
same,glycan array binding signal (z-score),[10],-0.533
same,glycan array binding signal (z-score),[11],0.918
same,glycan array binding signal (z-score),[12],-0.435
same,glycan array binding signal (z-score),[13],-0.501
same,glycan array binding signal (z-score),[14],0.131
same,glycan array binding signal (z-score),[15],6.14
same,glycan array binding signal (z-score),[16],-0.355
same,glycan array binding signal (z-score),[17],0.075
same,glycan array binding signal (z-score),[18],2.53
same,glycan array binding signal (z-score),[19],-0.211
same,glycan array binding signal (z-score),[20],-0.019
same,glycan array binding signal (z-score),[21],0.19
same,glycan array binding signal (z-score),[22],0.117
same,glycan array binding signal (z-score),[23],-0.27
same,glycan array binding signal (z-score),[24],-1.02
